Reference: PubChem BioAssay
Results filed as inconclusive are left out. Calls of active or inactive are those of the source.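 The calls were made as follows, unless noted: active = GFP signal, as percent of the solvent control, above the screen mean plus 3 SD, about 149; inconclusive = no reading because the compound's own fluorescence upset strain identification; inactive = the rest.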

Experiments:
[1] = rapamycin-like changes in RPL19A-GFP expression – cell-based, S. cerevisiae, multiplex flow cytometry, primary screen (AID 1862; in the data active = percent of DMSO control GFP below about 86%;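 also: lower values mimic rapamycin by blocking the RPL19A rise seen in DMSO cells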); conditions: S. cerevisiae RPL19A-GFP strain, flow cytometry fluorescence, 3 h; at 10 µM; stronger effect = lower value
[2] = TOR pathway GLN3 branch reporter MEP2-GFP changes – S. cerevisiae, multiplex flow cytometry, primary screen (AID 1867;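 active = GFP response, as percent of the DMSO control, above the screen-wide mean plus 3 SD, about 139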;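 also: median GFP channel fluorescence of barcode-gated MEP2-GFP cells measured by flow cytometry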); conditions: S. cerevisiae MEP2-GFP strain, 3 h, at 10 µM, stronger effect = higher value, 100% means same as DMSO wells
[3] = TOR pathway RTG branch CIT2 reporter changes – S. cerevisiae, GFP fusion, multiplex flow cytometry, primary screen (AID 1870;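 active = percent response above a set limit, the screen-wide mean plus 3 SD, cut at about 130% in these data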;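 also: barcoded CIT2-GFP strain pooled with four other GFP strains with rapamycin as positive control; median GFP fluorescence per well over plate mean of DMSO wells so 100% = DMSO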); conditions: S. cerevisiae CIT2-GFP expression, 3 h, at 10 µM, stronger effect = higher value
[4] = TOR pathway LAP4-GFP level changes – S. cerevisiae, multiplex flow cytometry, primary screen (AID 1873); conditions: S. cerevisiae LAP4-GFP expression, 3 h, at 10 µM, stronger effect = higher value
[5] = reduced mouse 2C T cell binding to pMHC/ICAM-1 vesicles – MLPCN validation set, flow cytometry, LFA-1/ICAM-1 modulator project, pilot screen (AID 2523;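 active = response below a set limit, under 55% cells CD8-positive and vesicle-bound, and CD8 cells' 90th-percentile brightness under 279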;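 as to vesicle binding response: mean PE anti-B7-1 fluorescence of CD8+ cells relative to row control; 100% = QL9-loaded vesicles with DMSO vehicle in the same plate row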); conditions: 2C mouse CD8+ T cells, at 7 µM, stronger effect = lower value; double positive events: measured here: CD8+/vesicle+ event percentage
[6] = target: Integrin beta-1 (Homo sapiens) + Integrin alpha-4 (Homo sapiens) (UniProt P13612+P05556); test: alpha4beta1 integrin LIBS antibody binding reduction – U937 cells, HUTS-21 mAb, flow cytometry, validation set, VLA-4 allosteric modulator project, pilot screen (AID 2674;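 active = inhibition above 50%, about 3 SD of the validation set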;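 also: antibody binding induced by the VLA-4 ligand LDV present at three times its Kd; 0% = LDV ligand with antibody and no compound and 100% = antibody without LDV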); conditions: HUTS-21 LIBS mAb binding, at 6.7 µM, stronger effect = higher value, binding induced by LDV ligand
[7] = calorie-restriction mimetic ROS inhibitors, yeast – validation compound set, pilot screen (AID 2706;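 active = superoxide response below 65% of plate, a cut near 3 SD across the whole screen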;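 also: yeast exposed to compound for one week at 30 degrees C before staining; 100% = mean of all compound wells on the same plate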); conditions: S. cerevisiae aging, superoxide DHE fluorescence; at 10 µM, stronger effect = lower value
[8] = target: Beta-adrenergic receptor kinase 1 (Homo sapiens) (UniProt P25098); test: GRK2 binders displacing RNA aptamer, biochemical, validation, human GRK2, bead flow cytometry (AID 488806;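 active = aptamer binding inhibition above 30%, about 3 SD of noise from non-fluorescent compounds; inactive = inhibition at or below 30%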); conditions: bead-bound GRK2, FAM-aptamer displacement, at 10 µM, stronger effect = higher value
[9] = target: Beta-2 adrenergic receptor (Homo sapiens) (UniProt P07550); test: agonist-induced loss of surface beta2AR – cell-based, FAP fluorogen, flow cytometry, validation set, pilot screen (AID 504459;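 active = percent response above 42, roughly 3 SD of non-fluorescent test compounds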;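 also: agonist-driven loss of surface beta2AR via internalization measured by FAP dye flow cytometry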); conditions: Am2.2-beta2AR cells, at 10 µM, stronger effect = higher value
[10] = target: AP-2 complex subunit beta (Homo sapiens) (UniProt P63010); test: beta-arrestin/AP2 interaction blockers – biochemical, validation set, GST-AP2 beads, flow cytometry, pilot screen (AID 504541;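 active = inhibition above 54%, about 3 SD of non-fluorescent compounds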;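 also: AP2 carries R879A mutation and is captured from E. coli lysate; bead-bound FITC arrestin peptide fluorescence measuring arrestin peptide binding to AP2; 0% = DMSO wells and 100% = excess unlabeled arrestin peptide control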); conditions: FITC arrestin peptide, at 10 µM, stronger effect = higher value, AP2 beta2 appendage fragment, R879A mutant
[11] = cytosolic pH regulators acting via V-ATPase – S. cerevisiae, pHLuorin, HTS validation (AID 504600; in the data active = response above about 15%;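 also: plate controls were DMSO for no effect and reference compound for full effect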); conditions: V-ATPase proton transport, at 10 µM, stronger effect = higher value
[12] = system: anti-desmoglein-3 scFv antibody binding to human DSG3; test: blockers of pathogenic pemphigus antibody–desmoglein-3 binding – biochemical, validation compound set, bead-based, flow cytometry, pilot screen (AID 588368;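 active = binding below the plate cutoff, the plate median minus 3 SD, with a reading above zero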;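 also: signal is the median channel fluorescence of bead-bound GFP antibody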); conditions: Protein G beads, DSG3-Fc, scFv-GFP binding, at 10 µM, stronger effect = lower value
[13] = Nile Red efflux blockade in pump-expressing yeast – validation compound set, multiplex, phenotypic, pilot screen (AID 588506;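 active = efflux inhibition above 0.42, the validation set average plus 4 SD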;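 also: Nile Red retained in cells so higher fluorescence means more efflux inhibition; 0 = negative control wells and 1 = enniatin B 25 µM full block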); conditions: S. cerevisiae pump-expressing triplex, Nile Red efflux flow cytometry; at 10 µM; stronger effect = higher value; the pumps come from Candida albicans
[14] = target: ATP-binding cassette sub-family B member 6 (Homo sapiens) (UniProt Q9NP58); test: blockers of ABCB6-driven porphyrin uptake – K562-ABCB6 cells, flow cytometry, validation set, pilot screen (AID 588550;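 active = inhibition above the screen-wide mean plus 3 SD, about 51%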;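 also: 0% = DMSO wells and 100% = benzethonium chloride 70 µM positive control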); conditions: K562-ABCB6 porphyrin accumulation, 1 h, at 10 µM, stronger effect = higher value
[15] = AML differentiation inducers, ER-HoxA9 marrow cells – cell-based, GFP/MAC1 double positive, flow cytometry, validation set, primary screen (AID 588685;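 active = differentiation response of at least 50%, scaled between solvent and reference control, from cells with both markers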;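 also: compound exposure lasts four days before antibody staining and flow analysis; 0% = DMSO wells and 100% = 5 µM fulvestrant positive control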); conditions: stronger effect = higher value, normalized: vehicle 0, fulvestrant 100
[16] = yeast AGP1-GFP level changes, GLN3 branch – cell-based, multiplex flow cytometry, S. cerevisiae, primary screen (AID 1887;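 active = GFP signal above the screen-wide mean plus 3 SD, that is over about 124.5% of the solvent control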;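 also: AGP1-GFP fusion strain of S. cerevisiae within a five-strain barcoded multiplex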); conditions: 3 h, at 10 µM, stronger effect = higher value

Beta-adrenergic receptor kinase 1 (Homo sapiens), sequence (P25098 whole entry, looked up): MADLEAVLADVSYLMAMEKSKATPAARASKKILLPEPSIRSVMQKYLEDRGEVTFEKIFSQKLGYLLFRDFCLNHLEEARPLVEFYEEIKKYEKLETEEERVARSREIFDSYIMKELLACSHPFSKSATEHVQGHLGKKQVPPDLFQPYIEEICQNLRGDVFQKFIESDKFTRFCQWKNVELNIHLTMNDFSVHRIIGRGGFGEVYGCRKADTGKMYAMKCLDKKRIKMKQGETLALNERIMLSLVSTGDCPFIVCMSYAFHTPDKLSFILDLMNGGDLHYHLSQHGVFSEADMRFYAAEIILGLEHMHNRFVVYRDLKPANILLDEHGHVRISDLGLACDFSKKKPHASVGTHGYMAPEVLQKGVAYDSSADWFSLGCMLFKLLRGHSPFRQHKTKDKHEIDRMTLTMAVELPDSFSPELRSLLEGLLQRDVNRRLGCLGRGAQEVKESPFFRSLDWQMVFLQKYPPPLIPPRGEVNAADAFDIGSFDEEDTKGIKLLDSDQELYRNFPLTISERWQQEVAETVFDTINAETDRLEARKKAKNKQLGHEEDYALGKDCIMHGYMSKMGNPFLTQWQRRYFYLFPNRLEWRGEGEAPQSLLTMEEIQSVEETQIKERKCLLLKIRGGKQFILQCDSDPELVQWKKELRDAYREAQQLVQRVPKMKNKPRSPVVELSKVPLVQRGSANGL
Integrin beta-1 (Homo sapiens) + Integrin alpha-4 (Homo sapiens), sequence (P05556 whole entry, looked up): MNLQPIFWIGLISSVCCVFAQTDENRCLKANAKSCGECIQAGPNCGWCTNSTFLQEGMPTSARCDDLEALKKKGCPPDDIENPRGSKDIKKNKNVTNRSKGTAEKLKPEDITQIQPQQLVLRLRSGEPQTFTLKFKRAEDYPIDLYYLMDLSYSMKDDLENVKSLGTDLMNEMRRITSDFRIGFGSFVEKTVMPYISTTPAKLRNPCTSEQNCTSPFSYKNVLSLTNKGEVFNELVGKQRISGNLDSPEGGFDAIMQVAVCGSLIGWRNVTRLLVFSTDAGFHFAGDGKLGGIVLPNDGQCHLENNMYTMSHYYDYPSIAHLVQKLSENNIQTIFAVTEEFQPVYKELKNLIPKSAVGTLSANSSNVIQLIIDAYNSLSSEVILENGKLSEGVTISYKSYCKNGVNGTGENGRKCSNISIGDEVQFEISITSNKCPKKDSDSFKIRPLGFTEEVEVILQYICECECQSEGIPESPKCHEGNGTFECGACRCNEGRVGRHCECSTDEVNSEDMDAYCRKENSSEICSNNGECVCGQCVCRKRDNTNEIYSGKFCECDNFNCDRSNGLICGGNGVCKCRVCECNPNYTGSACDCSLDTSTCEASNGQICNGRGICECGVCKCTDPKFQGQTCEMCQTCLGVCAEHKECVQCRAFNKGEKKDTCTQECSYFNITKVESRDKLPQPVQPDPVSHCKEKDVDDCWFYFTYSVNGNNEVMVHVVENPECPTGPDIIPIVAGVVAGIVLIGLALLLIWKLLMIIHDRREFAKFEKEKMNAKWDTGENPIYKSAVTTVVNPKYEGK
Integrin beta-1 (Homo sapiens) + Integrin alpha-4 (Homo sapiens), sequence (P13612 whole entry, looked up): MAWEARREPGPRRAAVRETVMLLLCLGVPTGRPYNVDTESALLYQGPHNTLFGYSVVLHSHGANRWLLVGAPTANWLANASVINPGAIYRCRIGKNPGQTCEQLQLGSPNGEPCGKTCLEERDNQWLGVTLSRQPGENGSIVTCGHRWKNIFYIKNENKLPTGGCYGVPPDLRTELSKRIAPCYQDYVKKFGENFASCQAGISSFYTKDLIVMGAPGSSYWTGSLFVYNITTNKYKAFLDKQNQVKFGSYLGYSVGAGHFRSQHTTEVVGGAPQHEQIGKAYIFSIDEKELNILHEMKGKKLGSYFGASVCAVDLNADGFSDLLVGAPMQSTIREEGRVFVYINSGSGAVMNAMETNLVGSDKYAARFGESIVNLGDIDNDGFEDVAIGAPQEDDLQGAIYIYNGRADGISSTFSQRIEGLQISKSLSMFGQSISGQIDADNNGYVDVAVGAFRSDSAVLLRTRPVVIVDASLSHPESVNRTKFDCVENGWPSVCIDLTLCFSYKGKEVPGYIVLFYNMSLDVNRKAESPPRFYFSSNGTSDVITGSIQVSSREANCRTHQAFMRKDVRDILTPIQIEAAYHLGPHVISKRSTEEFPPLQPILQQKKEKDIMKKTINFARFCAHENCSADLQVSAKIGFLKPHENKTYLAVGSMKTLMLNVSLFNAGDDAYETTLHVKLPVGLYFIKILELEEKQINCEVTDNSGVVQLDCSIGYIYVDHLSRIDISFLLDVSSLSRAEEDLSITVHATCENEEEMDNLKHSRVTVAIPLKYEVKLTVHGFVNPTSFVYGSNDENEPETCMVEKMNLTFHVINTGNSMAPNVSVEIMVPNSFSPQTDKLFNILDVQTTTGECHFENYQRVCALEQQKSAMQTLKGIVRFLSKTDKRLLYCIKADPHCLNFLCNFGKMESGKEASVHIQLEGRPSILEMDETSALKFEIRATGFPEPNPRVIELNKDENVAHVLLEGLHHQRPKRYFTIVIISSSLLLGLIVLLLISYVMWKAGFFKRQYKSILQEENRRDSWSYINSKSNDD
ATP-binding cassette sub-family B member 6 (Homo sapiens), sequence (Q9NP58 whole entry, looked up): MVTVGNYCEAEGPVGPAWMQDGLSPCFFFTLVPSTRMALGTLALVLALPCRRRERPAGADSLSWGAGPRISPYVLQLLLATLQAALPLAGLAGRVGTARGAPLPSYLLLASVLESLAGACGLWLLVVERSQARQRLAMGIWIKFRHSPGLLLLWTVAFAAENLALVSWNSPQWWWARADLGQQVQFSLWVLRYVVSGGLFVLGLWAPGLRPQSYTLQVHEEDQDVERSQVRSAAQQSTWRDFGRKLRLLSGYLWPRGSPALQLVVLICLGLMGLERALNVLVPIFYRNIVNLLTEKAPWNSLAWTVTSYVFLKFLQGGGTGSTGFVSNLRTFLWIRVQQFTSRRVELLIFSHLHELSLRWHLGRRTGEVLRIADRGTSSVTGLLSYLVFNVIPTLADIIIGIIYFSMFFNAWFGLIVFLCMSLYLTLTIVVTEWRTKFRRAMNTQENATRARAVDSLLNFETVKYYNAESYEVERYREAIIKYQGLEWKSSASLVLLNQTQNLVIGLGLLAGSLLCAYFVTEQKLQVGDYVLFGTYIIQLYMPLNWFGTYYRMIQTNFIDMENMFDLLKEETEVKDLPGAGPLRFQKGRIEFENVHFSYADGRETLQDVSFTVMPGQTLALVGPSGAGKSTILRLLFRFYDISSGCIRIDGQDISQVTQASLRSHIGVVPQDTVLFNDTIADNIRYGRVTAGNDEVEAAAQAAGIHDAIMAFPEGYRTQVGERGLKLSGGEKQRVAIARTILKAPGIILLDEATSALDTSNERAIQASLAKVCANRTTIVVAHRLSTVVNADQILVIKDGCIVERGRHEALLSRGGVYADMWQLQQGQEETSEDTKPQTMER
AP-2 complex subunit beta (Homo sapiens), sequence (P63010 whole entry, looked up, the tested form may be a part, one chain of several): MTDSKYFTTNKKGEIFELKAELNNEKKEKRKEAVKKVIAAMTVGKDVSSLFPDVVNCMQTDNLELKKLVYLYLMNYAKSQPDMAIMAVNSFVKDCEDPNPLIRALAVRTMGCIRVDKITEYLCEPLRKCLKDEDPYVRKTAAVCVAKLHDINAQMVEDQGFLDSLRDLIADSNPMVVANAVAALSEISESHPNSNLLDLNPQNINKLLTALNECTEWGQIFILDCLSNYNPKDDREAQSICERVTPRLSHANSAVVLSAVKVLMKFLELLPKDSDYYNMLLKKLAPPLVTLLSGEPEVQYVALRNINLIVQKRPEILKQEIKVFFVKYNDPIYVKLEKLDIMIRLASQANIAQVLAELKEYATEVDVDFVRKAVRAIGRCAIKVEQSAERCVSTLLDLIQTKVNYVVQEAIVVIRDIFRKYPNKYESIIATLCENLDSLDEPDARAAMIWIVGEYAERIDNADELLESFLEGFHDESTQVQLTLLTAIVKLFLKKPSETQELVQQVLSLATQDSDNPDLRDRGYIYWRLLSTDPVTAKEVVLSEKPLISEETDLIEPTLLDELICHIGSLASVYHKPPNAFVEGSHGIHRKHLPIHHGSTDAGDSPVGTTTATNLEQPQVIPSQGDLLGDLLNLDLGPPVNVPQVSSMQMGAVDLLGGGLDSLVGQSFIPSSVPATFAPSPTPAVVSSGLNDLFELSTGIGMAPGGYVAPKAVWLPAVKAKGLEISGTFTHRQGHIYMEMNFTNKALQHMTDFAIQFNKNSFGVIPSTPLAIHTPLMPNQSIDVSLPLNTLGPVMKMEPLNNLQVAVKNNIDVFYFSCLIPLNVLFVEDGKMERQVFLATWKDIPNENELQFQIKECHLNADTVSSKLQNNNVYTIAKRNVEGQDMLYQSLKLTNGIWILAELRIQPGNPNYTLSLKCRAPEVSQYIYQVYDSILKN
Beta-2 adrenergic receptor (Homo sapiens), sequence (P07550 whole entry, looked up): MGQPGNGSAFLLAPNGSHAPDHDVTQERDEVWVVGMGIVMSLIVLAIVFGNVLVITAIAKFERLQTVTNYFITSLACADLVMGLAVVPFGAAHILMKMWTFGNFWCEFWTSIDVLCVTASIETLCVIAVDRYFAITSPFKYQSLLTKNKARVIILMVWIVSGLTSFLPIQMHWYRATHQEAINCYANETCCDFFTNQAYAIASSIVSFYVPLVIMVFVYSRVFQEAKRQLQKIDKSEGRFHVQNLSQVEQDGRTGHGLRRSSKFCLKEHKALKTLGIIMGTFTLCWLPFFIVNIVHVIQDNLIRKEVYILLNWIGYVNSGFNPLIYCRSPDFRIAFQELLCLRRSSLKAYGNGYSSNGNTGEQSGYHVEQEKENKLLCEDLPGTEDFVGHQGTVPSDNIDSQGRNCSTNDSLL

COC(=O)c1ccc(CC(=O)c2ccc(O)cc2O)o1
active: response [11] 18.1%
72.3%: double positive events [5]
inactive: percent of DMSO control GFP [1] 93.5% | GFP response vs DMSO [2] 119% | percent response of DMSO control [3] 91.3% | GFP response vs DMSO [4] 79.8% | vesicle binding response [5] 248% | inhibition [6] -32.3% | superoxide response (% of plate) [7] 93.2% | aptamer binding inhibition [8] 4% | response [9] 7.39% | inhibition [10] 5.21% | binding (% of control) [12] 109% | efflux inhibition (fraction of control) [13] -0.24 | inhibition [14] -45% | differentiation response [15] 4.91%

COc1ccc(CCN(C)CC(=O)Nc2cc(C)nc3ccccc23)cc1OC
inactive: percent of DMSO control GFP [1] 108% | percent response of DMSO control [3] 104% | GFP response vs DMSO [4] 94% | GFP response, % of DMSO [16] 94.9% | vesicle binding response [5] 193% | inhibition [6] 10.5% | superoxide response (% of plate) [7] 103% | aptamer binding inhibition [8] 1% | response [9] 7.03% | inhibition [10] -0.03% | response [11] -0.15% | binding (% of control) [12] 96.8% | efflux inhibition (fraction of control) [13] 0.05 | inhibition [14] 5% | differentiation response [15] 5.6%
71.8%: double positive events [5]

COc1ccc(C2C3C(C)=NN=C3CC(C)(O)C2C(C)=O)cc1 (centres undefined)
inactive: percent of DMSO control GFP [1] 99.5% | percent response of DMSO control [3] 97.7% | GFP response vs DMSO [4] 94% | GFP response, % of DMSO [16] 96.9% | vesicle binding response [5] 265% | inhibition [6] 13.2% | superoxide response (% of plate) [7] 103% | aptamer binding inhibition [8] 6% | response [9] -1.78% | inhibition [10] 12.8% | response [11] 2.14% | binding (% of control) [12] 101% | efflux inhibition (fraction of control) [13] -0.21 | inhibition [14] 3% | differentiation response [15] -18.4%
60.7%: double positive events [5]

OC[C@H]1O[C@@H](n2cnc3c(Nc4ccccc4)ncnc32)[C@H](O)[C@@H]1O
62.8%: double positive events [5]
inactive: percent of DMSO control GFP [1] 92.4% | GFP response vs DMSO [2] 118% | percent response of DMSO control [3] 112% | GFP response vs DMSO [4] 73.2% | vesicle binding response [5] 139% | inhibition [6] -9.06% | superoxide response (% of plate) [7] 110% | aptamer binding inhibition [8] 1% | response [9] -8.38% | inhibition [10] -2.59% | response [11] -0.49% | binding (% of control) [12] 103% | efflux inhibition (fraction of control) [13] 0.3 | inhibition [14] 10% | differentiation response [15] 2.46%

CNCCCN1c2ccccc2CCc2ccccc21
inactive: percent of DMSO control GFP [1] 93.3% | GFP response vs DMSO [2] 111% | percent response of DMSO control [3] 92.6% | GFP response vs DMSO [4] 78.7% | vesicle binding response [5] 231% | inhibition [6] 16.2% | superoxide response (% of plate) [7] 81.9% | aptamer binding inhibition [8] -1% | inhibition [10] -10.5% | response [11] 0.46% | binding (% of control) [12] 109% | efflux inhibition (fraction of control) [13] -0.38 | inhibition [14] 9% | differentiation response [15] 9.83%
71.5%: double positive events [5]

c1ccc2c(c1)CCCC2C1=NCCN1 (centres undefined)
inactive: percent of DMSO control GFP [1] 98.2% | percent response of DMSO control [3] 102% | GFP response vs DMSO [4] 108% | GFP response, % of DMSO [16] 110% | vesicle binding response [5] 263% | inhibition [6] -15.6% | superoxide response (% of plate) [7] 82.6% | aptamer binding inhibition [8] -1% | response [9] -24.5% | inhibition [10] -7.04% | response [11] 1.56% | binding (% of control) [12] 101% | efflux inhibition (fraction of control) [13] -0.04 | inhibition [14] 19% | differentiation response [15] 8.8%
69.5%: double positive events [5]

NC12CC3CC(CC(C3)C1)C2
60.2%: double positive events [5]
inactive: percent of DMSO control GFP [1] 94.4% | GFP response vs DMSO [2] 119% | percent response of DMSO control [3] 111% | GFP response vs DMSO [4] 78.7% | vesicle binding response [5] 195% | inhibition [6] -27.5% | superoxide response (% of plate) [7] 96.9% | aptamer binding inhibition [8] -5% | response [9] -15.1% | inhibition [10] 0.4% | response [11] 3.04% | binding (% of control) [12] 102% | efflux inhibition (fraction of control) [13] -0.24 | inhibition [14] 15% | differentiation response [15] -1.64%

COc1cccc(N2CC(O)=C(c3nc4ccccc4c(=O)[nH]3)C2=N)c1
58.4%: double positive events [5]
inactive: percent of DMSO control GFP [1] 97.9% | GFP response vs DMSO [2] 130% | percent response of DMSO control [3] 116% | GFP response vs DMSO [4] 75.9% | vesicle binding response [5] 140% | inhibition [6] 11.3% | superoxide response (% of plate) [7] 106% | aptamer binding inhibition [8] 5% | response [9] 20.8% | inhibition [10] 2.43% | response [11] 8.28% | binding (% of control) [12] 103% | efflux inhibition (fraction of control) [13] -0.2 | inhibition [14] 14% | differentiation response [15] 2.46%

Cc1oc2ccc(OC(=O)c3cccs3)cc2c1C(=O)OC(C)C
inactive: percent of DMSO control GFP [1] 91.2% | percent response of DMSO control [3] 92.5% | GFP response vs DMSO [4] 115% | GFP response, % of DMSO [16] 94.9% | vesicle binding response [5] 205% | inhibition [6] -4.52% | superoxide response (% of plate) [7] 96% | aptamer binding inhibition [8] 1% | response [9] -19.3% | inhibition [10] -7.21% | response [11] -4.85% | binding (% of control) [12] 105% | efflux inhibition (fraction of control) [13] -0.09 | inhibition [14] 2% | differentiation response [15] -4.99%
64.6%: double positive events [5]

CC1(C)C2CCC1(C)C(OCC[N+](C)(C)CC(=O)OC1CCCCC1)C2 (centres undefined)
inactive: percent of DMSO control GFP [1] 88% | GFP response vs DMSO [2] 104% | percent response of DMSO control [3] 104% | GFP response vs DMSO [4] 78.1% | vesicle binding response [5] 196% | inhibition [6] 12.3% | superoxide response (% of plate) [7] 95.2% | aptamer binding inhibition [8] -4% | response [9] -4.15% | inhibition [10] -2.94% | response [11] 3.18% | binding (% of control) [12] 109% | efflux inhibition (fraction of control) [13] -0.06 | inhibition [14] 6% | differentiation response [15] -5.73%
70%: double positive events [5]
